The record followed here is PubChem BioAssay (NCATS).

Structures are written as SMILES. Records with an inconclusive call do not appear. A call without a number means that no potency is given here. Active and inactive are the calls of the source. The call rests on the fitted dose curve; in most records, active means well fitted inhibition curve with a large enough effect; inconclusive means small, poorly fitted or top-dose-only effect; inactive means flat fitted curve, though single readings scatter.

The assay deals with Zika virus NS2B-NS3 protease. Nature of the assay: Primary screen GU AMC qHTS for Zika virus inhibitors (AID 1347154). Further: nearly all actives have a fitted effect of over 70% in size. The conditions noted are these: Zika NS2B-NS3 unlinked protease, AMC fluorogenic substrate; series mostly up to 54.1 µM. The gist of the method: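 Unlinked Zika NS2B hydrophilic domain/NS3 protease domain noncovalent complex (25 nM final) in 10 mM Tris-HCl pH 8.0, 0.01% Tween 20, with AMC peptide substrate. Fluorescence (ex 340, em 450 nm) change over 15 min, room temperature; percent inhibition fitted to 4-parameter Hill equation.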
Take `Cc1ccc2c(Br)cc(Br)c(O)c2n1`: the Potency entry is “inactive”.

For the molecule `O=C(O)CCc1nc2ccccc2[nH]1`, the Potency result was “inactive”.

As for `CC(C)Cn1cnc2c1c(=O)n(C)c(=O)n2C`, the Potency entry is “inactive”. The value for `Cc1cc(C)cc(OCC2CNC(=O)O2)c1` (centres undefined) was “inactive”; that for `O=C(c1ccc(F)cc1)C1CCN(CCn2c(=S)[nH]c3ccccc3c2=O)CC1` was “inactive”. As for `C#C[C@]1(O)CC[C@H]2[C@@H]3[C@H](C)CC4=C(CCC(=O)C4)[C@H]3CC[C@@]21C`, the Potency entry was “inactive”.

Regarding `C=C[C@H]1CN2CC[C@H]1C[C@@H]2[C@@H](O)c1ccnc2ccc(OC)cc12`, the Potency entry is “inactive”. Take `CN1CCN(CCC(=O)N2c3ccccc3Sc3ccc(C(F)(F)F)cc32)CC1`: the Potency result is “inactive”. Consider `CC(=O)OCC(=O)[C@H]1CC[C@H]2[C@@H]3CCC4=CC(=O)CC[C@]4(C)[C@H]3CC[C@]12C`, for which the Potency result is “inactive”. Turning to `Nc1nc(-c2ccccc2)c(Br)c(=O)[nH]1`, the Potency result was “inactive”. With `C=CCN1CCc2nc(N)sc2CC1`, the Potency result was “inactive”. With `CN1CCN(C2=Nc3ccccc3Sc3ccc(Cl)cc32)CC1`, the Potency entry was “inactive”. For the molecule `Oc1ccccc1C=NCc1ccccc1`, the Potency entry is “inactive”.

Regarding `CCCCCCCCOc1ccc(C(=O)c2ccccc2)c(O)c1`, the Potency entry was “inactive”. Turning to `O=C(O)P(=O)(O)O`, the Potency entry was “inactive”.

In the case of `CC(C)(C)NC[C@H](O)COc1cccc2c1CCCC2=O`, the Potency result was “inactive”. As to `CCCCCCCCCCCCSCCOCCO`, the Potency entry was “inactive”. With `CCOc1ccccc1OCCN[C@H](C)Cc1ccc(OC)c(S(N)(=O)=O)c1`, the Potency entry is “inactive”. `CCCCCCCCCCCCCC(=O)OC(C)C`: the Potency result is “inactive”. Turning to `CC(=O)Oc1ccc(C)cc1`, the Potency result is “inactive”.

For the molecule `FC(F)(F)C(F)(F)C(F)(F)C(F)(F)C(F)(F)C(F)(F)C(F)(F)C(F)(F)Br`, the Potency result was “inactive”.

`Cc1c(-c2ccccc2)oc2c(C(=O)OCCN3CCCCC3)cccc2c1=O`: the Potency entry is “inactive”. `NS(=O)(=O)Cc1noc2ccccc12`: the Potency entry was “inactive”. With `CC(=O)OCC1=C(C(=O)O)N2C(=O)[C@@H](NC(=O)CSc3ccncc3)[C@H]2SC1` the entry was “inactive”. Regarding `Cc1ccccc1OCC(O)CO` (centres undefined), the Potency result was “inactive”. Regarding `CC(C)(Cc1c[nH]c2ccccc12)NCC(O)COc1ccccc1C#N` (centres undefined), the Potency entry was “inactive”. For `O=C(Nc1ccccc1)OCC(CN1CCCCC1)OC(=O)Nc1ccccc1` (centres undefined), the Potency result is “inactive”. For the molecule `O=C(O)CCNC(=O)c1ccccc1`, the Potency entry is “inactive”. `CCN(CC)CCNC(=O)COc1ccc(OC)cc1`: the Potency entry was “inactive”. As to `OCCOCCN1CCN(C2=Nc3ccccc3Sc3ccccc32)CC1`, the Potency entry is “inactive”. `OC[C@H]1O[C@@H](Oc2ccc(O)cc2)[C@H](O)[C@@H](O)[C@@H]1O`: the Potency entry is “inactive”.

For `Nc1nc(Cl)nc2c1ncn2[C@@H]1O[C@H](CO)[C@@H](O)[C@@H]1F`, the Potency result is “inactive”.

Take `Cc1ccc(S(=O)(=O)NC(=O)NC2CCCC2)cc1`: the Potency entry is “inactive”.

`O=C(O)c1ccc(S(=O)(=O)N(Cl)Cl)cc1`: the Potency result is “inactive”. The value for `NS(=O)(=O)c1cc2c(cc1Cl)NC(CC1CCCC1)NS2(=O)=O` (centres undefined) was “inactive”; that for `OC1C(O)C(O)C(O)C(O)C1O` (centres undefined) was “inactive”; that for `C[C@@H](O)[C@H]1C(=O)N2C(C(=O)O)=C([C@H]3CCCO3)S[C@H]12` was “inactive”. With `CC(=O)O[C@]1(C(C)=O)CC[C@H]2[C@@H]3C=C(C)C4=CC(=O)CC[C@]4(C)[C@H]3CC[C@@]21C` the entry was “inactive”.

Turning to `CN(C)CCOC(=O)C(c1ccccc1)C1(O)CCCC1` (centres undefined), the Potency entry was “inactive”.
